Test results: PubChem BioAssay AID1851 (National Center for Advancing Translational Sciences (NCATS), 2009)
Several values for one entry are separate records, joined by “and”; a condition that tells them apart may be missing. Identical values can stand only once. About 5,700 (36%) of roughly 16,000 compounds were called active. Not shown: some 24% with an inconclusive outcome. This is one part of the list. A number with no mark means an inactive call. The call rests on the fitted dose curve; in most records, active means well fitted curve in the direction sought with a large enough effect; inconclusive means small, poorly fitted or top-dose-only effect, or effect the other way; inactive means no such curve, though single readings can be large or run the other way. Square brackets hold non-standard residues; d marks the D form. Peptide text beside a SMILES is read from it.

Target: Cytochrome P450 1A2 (Homo sapiens) (UniProt P05177)
Test: Cytochrome panel assay with activity outcomes
Settings: recombinant CYP, pro-luciferin dealkylation, luminescence, p450-cyp1a2; series mostly up to 57.1 µM
On the % scale 0 is the no-effect control and ±100 the full control effect.

Chain of Cytochrome P450 1A2 (Homo sapiens) (P05177 whole entry, looked up): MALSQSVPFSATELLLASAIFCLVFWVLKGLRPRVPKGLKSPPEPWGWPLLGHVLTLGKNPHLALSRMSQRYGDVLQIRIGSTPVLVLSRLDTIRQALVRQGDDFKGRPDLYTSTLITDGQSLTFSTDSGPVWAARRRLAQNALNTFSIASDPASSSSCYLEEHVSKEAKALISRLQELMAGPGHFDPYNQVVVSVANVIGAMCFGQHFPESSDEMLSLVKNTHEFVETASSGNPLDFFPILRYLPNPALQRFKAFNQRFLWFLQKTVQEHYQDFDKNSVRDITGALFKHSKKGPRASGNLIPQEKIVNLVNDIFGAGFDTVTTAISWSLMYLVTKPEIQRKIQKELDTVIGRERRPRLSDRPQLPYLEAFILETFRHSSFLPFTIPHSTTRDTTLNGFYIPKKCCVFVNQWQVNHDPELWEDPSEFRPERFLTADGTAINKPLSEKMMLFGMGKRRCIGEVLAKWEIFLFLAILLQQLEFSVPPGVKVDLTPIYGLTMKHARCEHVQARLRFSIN

Structure (SMILES)	AC50	activity, negative = inhibition
COc1ccccc1NC(=O)c1sc2ncn(Cc3ccccc3C)c(=O)c2c1C	3.16 µM (active)	
CC(=O)NC(C)C(c1cccs1)N1CCN(c2ccccc2)CC1 (stereo unspecified)	inactive	
O=C1C2C3C=CC([C@@H]2C(=O)N1C1CCCCC1)[C@H]1C(=O)N(C2CCCCC2)C(=O)C31 (stereo partly specified)	inactive	
C=CCNc1sc(C(=O)c2ccc(C)cc2)c(N)c1C#N	1.78 µM (active)	
CN1CCN(c2ncc3nc(CCc4ccccc4)c(=O)n(Cc4ccc(F)cc4)c3n2)CC1	inactive	
CC(C)CC(=O)Nc1ccc2c(c1)oc1ccccc12	0.794 µM (active)	
CC(=O)[C@@H](C)CCO[C@@]1(C)OCC[C@@H]1C		-19.3% [at 11.4 µM]
COc1cc(Cl)c(C)cc1NC(=O)CNC(=O)Cn1cnc2ccccc2c1=O	inactive	
COc1cccc(-c2nccc(NCc3cccnc3)n2)c1	0.158 µM (active)	
Cc1c(N2C(=O)CS/C2=N\N=C\c2ccc(Cl)cc2)c(=O)n(-c2ccccc2)n1C	inactive	
C=CCSc1nc(Oc2ccccc2)c2sccc2n1	2.51 µM (active)	
C[C@H](C(=O)O)c1cccc(Oc2ccccc2)c1	inactive	
c1cnc2ccc(C(c3nnnn3C3CCCC3)N3CCN4CCCC4C3)cc2c1 (stereo unspecified)	inactive	
COc1ccccc1OCCN1C(=O)S/C(=C\c2ccco2)C1=O	14.1 µM (active)	
COc1ccc(CNc2ncncc2-c2ccc(N(C)C)cc2)c(OC)c1	0.631 µM (active)	
COC(=O)C(C)Sc1nc2c(cnn2-c2ccc(C)cc2)c(=O)[nH]1 (stereo unspecified)	2.51 µM (active)	
CN(C)C(=O)c1ccc(-c2ccc3ncnc(N4CCNCC4)c3c2)cc1	inactive	
Cc1ccc(-n2c(C)cc(C(=S)N3CCOCC3)c2C)cc1C	inactive	
COc1cc2c(cc1OC)C(C(=O)N1CCOCC1)C(c1cccs1)N(C)C2=O (stereo unspecified)	inactive	
CN(Cc1ccco1)c1ccnc(-c2cccnc2)n1	0.794 µM (active)	
Cc1nc(NC(N)=S)sc1C(=O)Nc1ccccc1	8.91 µM (active)	
COc1cccc(NC(=O)c2oc3ccccc3c2NC(C)=O)c1	2.51 µM (active)	
CCOC(=O)C1=C(c2ccccc2)N=c2s/c(=C\c3cc(OC)c(OC)c(OC)c3)c(=O)n2C1c1cccs1 (stereo unspecified)	inactive	
O=c1c(-c2ccc(F)cc2)nc2cnc(N3CCNCC3)nc2n1-c1ccccc1	10 µM (active)	
Cc1cnn(CCC(=O)NNC(=S)Nc2ccc(F)cc2)c1	inactive	
CC1=CC(=O)C=CC1(C)C(Cl)(Cl)Cl (stereo unspecified)	inactive	

Structure (SMILES)	AC50	activity, negative = inhibition
Cc1cccc(Nc2ccccc2C(=O)OCC(=O)NCc2ccco2)c1C	12.6 µM (active)	
COc1ccc(CC(=O)Nc2ccc(-c3nnc(-c4ccccc4)o3)cc2)cc1	inactive	
CC(C)(Oc1ccc([C@@H]2CC2(Cl)Cl)cc1)C(=O)O	inactive	
CC(=O)OC[C@@H]1O[C@@H](O/N=C2/C[C@@H](O)[C@@H](O)[C@@H]3[C@@H]4C(=O)N(Cc5ccccc5)C(=O)[C@H]4CC[C@H]23)[C@H](OC(C)=O)[C@H](OC(C)=O)[C@@H]1OC(C)=O		-1.74% [at 11.4 µM]
CSc1nc(N)nc(-c2cccs2)c1C#N	2 µM (active)	
C/C(CCN1CCc2nc(-c3ccccc3)c(-c3ccccc3)cc2C1)=N\O[C@@H](C)c1cn([C@H](CO)Cc2ccccc2)nn1		1.6% [at 11.4 µM] and -0.819% [at 11.4 µM]
CN1CCC2(CC1)CCN(C(=O)c1cc(C(F)(F)F)cc(C(F)(F)F)c1)CC2	inactive	
CC1CC(OCC(O)CN2CCN(Cc3ccccc3)CC2)CC(C)(C)C1 (stereo unspecified)	inactive	
O=C(O)/C=C/C(=O)Nc1ccccc1-c1ccccc1	inactive	
COc1ncc2nc(-c3cccs3)c(=O)n(CCC#N)c2n1	6.31 µM (active)	
C/C(CCN1CCc2nc(-c3ccccc3)c(-c3ccccc3)cc2C1)=N\O[C@@H](C)CN1CCCc2nc(C)c(C)cc21		-2.64% [at 11.4 µM]
CN(C)S(=O)(=O)Oc1ccccc1C(=O)Nc1cccc(C(F)(F)F)c1	8.91 µM (active)	
O=C1NCC2=C1C(c1ccc(Br)cc1)Nc1ccccc1N2 (stereo unspecified)	17.8 µM (active)	
COc1cccc(-c2cc3nc(-c4ccccc4)cc(N4CCC5(CC4)OCCO5)n3n2)c1	0.251 µM (active)	
C[C@@H](C(=O)Nc1ccc2ccccc2c1)[C@H]1C[C@]1(C)[C@H](NC(=O)Oc1ccc(F)cc1)c1ccccc1	inactive	
CCn1c(=O)c2c(O)cc(=O)oc2c2ccccc21	11.2 µM (active)	
CN(C)c1ccnc(-c2cccc(NS(C)(=O)=O)c2)n1	1.58 µM (active)	
CCOC(=O)c1c(C)oc2c1c(C=NC1CCS(=O)(=O)C1)c(O)c1ccccc12 (stereo unspecified)	1.26 µM (active)	
Cc1c(NC(=O)CCCOc2ccccc2)cccc1[N+](=O)[O-]	12.6 µM (active)	
O=C(c1ccccc1)c1ccc(OCC(O)CN2CCN(Cc3ccccc3)CC2)cc1 (stereo unspecified)	inactive	
COc1ccccc1N/C(=N/S(=O)(=O)c1ccc(C)cc1)c1ccc(Cl)cc1	inactive	
Cc1noc(N)c1C(=O)Nc1ccc(F)cc1	8.91 µM (active)	
C/C(CC(=O)NCc1ccco1)=N\NC(=O)Cc1ccccc1	inactive	
CC1=NN(c2ccc(S(=O)(=O)O)cc2)C(=O)/C1=C\c1ccc(Cl)cc1		-8.89% [at 2.29 µM]
CCOC(=O)c1cncc(C(=O)O)c1	inactive	
CC(C)Cc1ccc([C@H](C)C(=O)O)cc1	inactive	

Structure (SMILES)	AC50	activity, negative = inhibition
c1cncc(CNc2ccnc(-c3ccc4c(c3)OCO4)n2)c1	0.126 µM (active)	
C[N+](C)(C)CCOC(N)=O	inactive	
CSCC[C@H](C=O)NC(=O)[C@H](CC(C)C)NC(=O)[C@H](CC(C)C)NC(C)=O (Ac-Leu-Leu-[dM]-aldehyde)	inactive	
N#Cc1ccc(Oc2nc(C(N)=O)cc(-c3ccccc3)n2)cc1	2 µM (active)	
COCC(=O)N1CCC2(CC1)CN(C(=O)Nc1cccc(C#N)c1)C2	inactive	
COc1ccc(Cn2nnnc2C(c2ccccc2Cl)N2CCC(C(N)=O)CC2)cc1 (stereo unspecified)	inactive	
Cc1nn(C)cc1CNC(=O)CCC(=O)O	inactive	
Cn1c(Oc2ccccc2)c(C=O)c2ccccc21	7.08 µM (active)	
N#CC(=C1CCCC1)c1nc(-c2ccccc2)cs1	0.631 µM (active)	
Cc1cc2ncn(/N=C/c3ccc([N+](=O)[O-])o3)c2cc1C	10 µM (active)	
O=S(=O)(c1ccccc1)c1cnc(-c2cccnc2)nc1-c1ccc(Cl)cc1Cl	8.91 µM (active)	
Cc1cc(C)n(-c2nnc(C)n2/N=C/c2ccccc2OCc2ccccc2Cl)n1	2 µM (active)	
CN1C(=O)C(CC(N)=O)N(NC(=O)c2ccc(Cl)cc2)C1=S (stereo unspecified)	inactive	
C=C1c2cccc(O)c2C(O)=C2C(=O)[C@@]3(O)C(O)=C(C(N)=O)C(=O)[C@@H](N(C)C)[C@@H]3[C@@H](O)[C@H]12	inactive	
CC(C)OC(=O)c1cccc(C(=O)Oc2ccc(Br)cc2)n1	inactive	
CC1=CC(=O)CC(C)(C)[C@]1(O)/C=C\C(C)=C\C(=O)O		-7.1% [at 11.4 µM]
COc1cc2c(cc1OC)C(C(=O)Nc1ccc3c(c1)OCCO3)C(c1cccnc1)N(C)C2=O (stereo unspecified)	inactive	
C[C@@H](/C=C\c1cccc(Oc2ccc(F)cc2)c1)N(O)C(N)=O	0.158 µM (active)	
Nc1ccc(Sc2cnn(-c3ccccc3)c(=O)c2Cl)cc1	5.01 µM (active)	
CO[C@H]1COC(=O)C/C=C\[C@H](C)COC(=O)[C@@H](OCc2ccccc2)/C=C\[C@@H]1C		-6.26% [at 11.4 µM]
CCn1c(=O)cc(SCC(=O)Nc2cc(OC)c(OC)c(OC)c2)c2ccccc21	inactive	
O=C(/C=C/c1ccccc1)NNC(=O)c1cccnc1	inactive	
CSc1ccc(CNc2ccccc2)cc1	25.1 µM (active)	
COc1ccccc1-c1nnc(NC(C)=O)s1	1.26 µM (active)	
NCCc1nc(-c2nc(C(=O)O)cs2)cs1		-15.8% [at 11.4 µM]
O=C1c2cccc3c(Cl)ccc(c23)C(=O)N1O	3.16 µM (active)	

Structure (SMILES)	AC50	activity, negative = inhibition
CC1CCCC(C)N1CC(O)COCC1COc2ccccc2O1 (stereo unspecified)	inactive	
O=C1C2=C(NC(=S)NC2c2ccc(Cl)cc2)NC(c2ccc(Cl)cc2)N1c1ccc(Cl)cc1 (stereo unspecified)	12.6 µM (active)	
CCNC(=O)c1c(NC(C)=O)sc2c1CCCC2	1.26 µM (active)	
CCn1c(SCC(=O)Nc2sc3c(c2C(N)=O)CCC(C)C3)nnc1-c1ccco1 (stereo unspecified)	12.6 µM (active)	
COc1ccc(S(=O)(=O)N2CCC(C(=O)NCC3CCCO3)CC2)cc1C (stereo unspecified)	inactive	
Cc1ccc(NC(=O)C2(NC(=O)c3cccc(N4C(=O)CSC4c4ccccc4)c3)CCCCC2)cc1 (stereo unspecified)	inactive	
COc1ccc(C2/C(=C(/O)c3ccc4c(c3)CC(C)O4)C(=O)C(=O)N2CCN2CCOCC2)cc1 (stereo unspecified)	inactive	
COc1cccc(-c2cc(=O)c3ccccc3o2)c1N	0.2 µM (active)	
CCN1C(=O)CC(N2CCN(CC(=O)NC(C)C)CC2)C1=O (stereo unspecified)	inactive	
Nc1cc(=O)[nH]c(N)n1	inactive	
COC(=O)CSc1ccc2nnc(-c3ccc(F)cc3)n2n1	1.58 µM (active)	
O=C(CCn1c(=O)[nH]c2ccsc2c1=O)Nc1ccc(F)c(F)c1	inactive	
O=C(O)[C@@H]1CCCNC1		-0.55% [at 25.6 µM]
COc1cccc(Cn2c(=O)cnc3cnc(Oc4cccc(Cl)c4)nc32)c1	12.6 µM (active)	
Cn1c(=N)c(S(=O)(=O)c2ccc(F)cc2)cc2c(=O)n3ccccc3nc21	12.6 µM (active)	
Clc1cccc(Cl)c1CSc1nnc(/C=C/c2ccccc2)o1	4.47 µM (active)	
C[C@@H](C[C@H](N)C(=O)O)C(=O)O		-18.7% [at 11.4 µM]
O=C(Nc1ccc(Cl)c(C(F)(F)F)c1)C1CCCN(S(=O)(=O)c2cnc[nH]2)C1 (stereo unspecified)	15.8 µM (active)	
C(=N/Nc1nnc2c(n1)[nH]c1ccccc12)/c1cccnc1	0.631 µM (active)	
COC(=O)N[C@H](c1ccccc1)[C@@]1(C)C[C@@H]1[C@@H](C)C(=O)Nc1ccc2ccccc2c1	12.6 µM (active)	
O=c1cnc2cnc(Oc3ccccc3)nc2n1Cc1ccc(F)cc1	15.8 µM (active)	
C#CCCCO/N=C1/C[C@@H](O)[C@@H](O)[C@@H]2[C@@H]3C(=O)N(C[C@@H]4CCCO4)C(=O)[C@H]3CC[C@@H]12		1.69% [at 11.4 µM]
CCOc1ccc(-c2nnc(-c3ccncc3)o2)cc1	2.51 µM (active)	
